{
  "source": "PubChem BioAssay AID594",
  "about": "(National Center for Advancing Translational Sciences (NCATS), 2007)",
  "note": "Screen size: about 59,000 compounds; about 30 (0.05%) were called active. Rule as the data show it: active = max dye-equivalent concentration above about 11 nM; inconclusive = between about 1.1 nM and that limit; inactive = weaker than that. The full list was thinned out, with actives kept by preference.",
  "data": [
    {"experiment": "qHTS Assay for Spectroscopic Profiling in Rhodamine Spectral Region", "conditions": "Rhodamine-region fluorescence, 547/598 nm, Tris buffer; stronger effect = higher value", "from_the_text": "NIH Molecular Libraries Screening Centers Network [MLSCN] NIH Chemical Genomics Center [NCGC] […] Occasionally, the artifactual effect may originate from the compound#s own spectral or other biophysical properties which generally tend to track its assay concentration. Pre-screening/profiling the library with respect to the compounds# spectral properties should help one exclude false positives early on. While the most informative fluorescent profiling data set is obtained by performing a full excitation and emission scan of each well by using a monochromator-based plate reader, such an approach is practical only on a very limited scale as scanning each well requires long time. An alternative approach, applied here, is to perform plate reader scans using selected excitation and emission wavelength pairs to generate a multidimensional relational database that correlates compound concentration and the respective relative fluorescence intensity at a given wavelength set. A standard curve of rhodamine present on each plate as six-point concentration series, was used to compute a normalized fluorescence response, termed dye-equivalent concentration, for each compound at each concentration.\nNCGC Assay Protocol Summary: Buffer: 100 mM Tris buffer, pH 8.0 Dye standard plate: The wells in columns 1 through 4 of a Kalypsys polypropylene 1536-well compound plate were filled with standard solutions of fluorophore corresponding to the spectral region of interest. Solutions of rhodamine were placed in the following wells: E1, F1: 3 mM, E2, F2: 300 uM, E3, F3: 30 uM, E4, F4: zero (DMSO), G1, H1: 3 uM, G2, H2: […], G3, H3: 300 nM, G4, H4: zero (DMSO). Assay Steps: Six uL of buffer were dispensed to 1536-well Greiner black plates. Compounds and dye standards (23 nL) were transferred via Kalypsys PinTool. The plates were incubated for 15 min at room temperature, and then read on ViewLux (Perkin-Elmer) High-throughput CCD imager using 547 nm and 598 nm excitation and emission filter set. Keywords: NIH Roadmap, MLSCN, MLI, MLSMR, qHTS, NCGC, Rhodamine , Fluorescent Profiling.", "values": [
      {"smiles": "Nc1nnnn1/N=C/c1cccs1", "max dye-equivalent concentration": "inactive"},
      {"smiles": "Nc1nonc1-c1noc(-c2ccc(Br)o2)n1", "max dye-equivalent concentration": "inactive"},
      {"smiles": "C/C(O)=C\\c1nc(=O)c2c(C)cc(C)nc2n1-c1ccccc1", "max dye-equivalent concentration": "inactive"},
      {"smiles": "CCOC(=O)N1CCN(C(=O)c2cc3c(ccc4ccccc43)oc2=O)CC1", "max dye-equivalent concentration": "inactive"},
      {"smiles": "CCC(C(=O)Nc1ncccn1)(C(F)(F)F)C(F)(F)F", "max dye-equivalent concentration": "inactive"},
      {"smiles": "O=C1OC(NC(=O)c2ccccc2)C(N2CCOCC2)=C1Cl", "note": "(centres undefined)", "max dye-equivalent concentration": "inactive"},
      {"smiles": "CN(c1ccccc1)c1ccc(/C=c2\\s/c(=C(/C#N)C(=O)C(C)(C)C)n(Cc3ccco3)c2=O)cc1", "max dye-equivalent concentration": "36 nM (active)"},
      {"smiles": "CC(C)C[C@H](NC(=O)Nc1cccc(C(F)(F)F)c1)C(=O)O", "max dye-equivalent concentration": "inactive"},
      {"smiles": "O=C(O)CCC(=O)Nc1ccc(N2CCOCC2)cc1", "max dye-equivalent concentration": "inactive"},
      {"smiles": "CCOC(=O)c1c(C)c(C(=O)NCCc2ccc(S(N)(=O)=O)cc2)c(C)n1CC", "max dye-equivalent concentration": "inactive"},
      {"smiles": "CCN1CCN(C(=O)c2ccccc2N(C)S(=O)(=O)c2ccc(C)cc2)CC1", "max dye-equivalent concentration": "inactive"},
      {"smiles": "CCOC(=O)COc1ccc(Cl)cc1C1NC(=O)NC(C)=C1C(C)=O", "note": "(centres undefined)", "max dye-equivalent concentration": "inactive"},
      {"smiles": "CCOC(=O)Cc1c(C)nc2c(C#N)c(C)nn2c1C", "max dye-equivalent concentration": "inactive"},
      {"smiles": "CCn1c(=O)cc(OCC(=O)NCCCN2CCN(c3cccc(Cl)c3)CC2)c2ccccc21", "max dye-equivalent concentration": "inactive"},
      {"smiles": "CC(=O)Nc1ccc(S(=O)(=O)N2CCN(CCCOc3cc(C)ccc3C)CC2)cc1", "max dye-equivalent concentration": "inactive"},
      {"smiles": "CC1=Nn2c(nnc2-c2ccccc2)SC1", "max dye-equivalent concentration": "inactive"},
      {"smiles": "CCCn1c(SCC(=O)Nc2cccc(C(=O)OCC)c2)nnc1-c1ccoc1C", "max dye-equivalent concentration": "inactive"},
      {"smiles": "CC(=O)OCc1cc2cc(C)ccc2[nH]c1=O", "max dye-equivalent concentration": "inactive"},
      {"smiles": "Cc1cccc(N=C2NC(=O)CS2)c1C", "max dye-equivalent concentration": "inactive"},
      {"smiles": "CCOC(=O)N1CCN(S(=O)(=O)c2cc(Br)cc3c2N(C(=O)C2CC2)CC3)CC1", "max dye-equivalent concentration": "inactive"},
      {"smiles": "CCN(CCCNC(=O)C1CCN(S(=O)(=O)c2cnc[nH]2)CC1)c1ccccc1", "max dye-equivalent concentration": "inactive"},
      {"smiles": "Cc1nc2cc(-c3ccc(F)cc3)nn2c(N2CCOCC2)c1C", "max dye-equivalent concentration": "inactive"},
      {"smiles": "COCCn1c(=O)c(-c2cccs2)nc2cncnc21", "max dye-equivalent concentration": "inactive"},
      {"smiles": "Cn1c(=O)c2c(nc(N3CCCCCC3)n2CC(O)COc2ccc(Cl)cc2)n(C)c1=O", "note": "(centres undefined)", "max dye-equivalent concentration": "inactive"},
      {"smiles": "CCc1cccc2c3c([nH]c12)C(CC)(CC(=O)O)OCC3", "note": "(centres undefined)", "max dye-equivalent concentration": "inactive"},
      {"smiles": "O=C(NCc1ccccc1)C1C(=O)N(Cc2ccccc2)C(=O)C1C1(O)CCCC1", "note": "(centres undefined)", "max dye-equivalent concentration": "inactive"},
      {"smiles": "Cc1[nH]c(N)nc(=S)c1CCCNc1ccccc1", "max dye-equivalent concentration": "inactive"},
      {"smiles": "C=CCc1cccc2cc(C(=O)N3CCN(C(=O)OCC)CC3)c(=O)oc12", "max dye-equivalent concentration": "inactive"},
      {"smiles": "O=C1CCCc2c1[nH]c1ccc(Br)cc21", "max dye-equivalent concentration": "inactive"},
      {"smiles": "CC(=O)NC(Cc1ccc(F)cc1)C(=O)O", "note": "(centres undefined)", "max dye-equivalent concentration": "inactive"},
      {"smiles": "COc1ccc(CCNC(=O)c2cc3sccc3n2C)cc1OC", "max dye-equivalent concentration": "inactive"},
      {"smiles": "O=C(O)[C@@H]1CCCN1c1ncnc2sc3c(c12)CCC3", "max dye-equivalent concentration": "inactive"},
      {"smiles": "Cc1ccc(C)c(NC(=O)C2CCCN2C(=O)OC(C)(C)C)c1", "note": "(centres undefined)", "max dye-equivalent concentration": "inactive"},
      {"smiles": "C/C(=N\\O)C1(C)N(O)C(C)(C)C(c2ccc(Br)cc2)=[N+]1[O-]", "note": "(centres undefined)", "max dye-equivalent concentration": "inactive"},
      {"smiles": "CCC(=O)Nc1ccccc1N1CCN(S(C)(=O)=O)CC1", "max dye-equivalent concentration": "inactive"},
      {"smiles": "CCNc1nc(N)nc(Oc2ccc(OCC)nn2)n1", "max dye-equivalent concentration": "inactive"},
      {"smiles": "CCC(C)(C)n1nnnc1C(c1cccs1)N1CCN(c2nc3ccccc3s2)CC1", "note": "(centres undefined)", "max dye-equivalent concentration": "inactive"},
      {"smiles": "O=C(c1cc(C(F)(F)F)cc(C(F)(F)F)c1)N1CCC[C@@]2(CCN(c3ccccn3)C2)C1", "max dye-equivalent concentration": "inactive"},
      {"smiles": "Brc1ccc(Nc2c3c(nc4ncnn24)CCC3)cc1", "max dye-equivalent concentration": "inactive"},
      {"smiles": "Cc1ccc(C)c(S(=O)(=O)N2CC(=O)Nc3ccccc32)c1", "max dye-equivalent concentration": "inactive"},
      {"smiles": "COc1cc(OC)c(C(=O)Nc2ccc(N(C)C)cc2)cc1OC", "max dye-equivalent concentration": "inactive"},
      {"smiles": "CCOc1ccccc1/C=c1\\sc2nc(-c3ccco3)nn2c1=O", "max dye-equivalent concentration": "inactive"},
      {"smiles": "CCOC(=O)c1sc(NC(=O)CSc2nnc(-c3ccco3)o2)c(C(=O)OCC)c1C", "max dye-equivalent concentration": "inactive"},
      {"smiles": "c1ccc2c(CNn3cnnc3)cccc2c1", "max dye-equivalent concentration": "inactive"},
      {"smiles": "O=C(CCCC(=O)N(CC(=O)NC1CCCC1)Cc1ccccc1Cl)Nc1ccccn1", "max dye-equivalent concentration": "inactive"},
      {"smiles": "CCN(CC)c1ccc2cc(C(=O)O)c(=O)oc2c1", "max dye-equivalent concentration": "inactive"},
      {"smiles": "Cc1ccc(Cn2nnc3c(=O)n(CC(=O)N4CCCCC4)cnc32)cc1", "max dye-equivalent concentration": "inactive"},
      {"smiles": "CCOc1ccc(-c2cn(S(=O)(=O)c3cccc4nsnc34)nc2N)cc1", "max dye-equivalent concentration": "inactive"},
      {"smiles": "C/C(=C(\\C#N)C(=O)NCCCN1CCOCC1)N(C)C", "max dye-equivalent concentration": "inactive"},
      {"smiles": "CC(=O)c1ccc(-n2nnnc2SCC(=O)N2CCN(C(=O)c3ccco3)CC2)cc1", "max dye-equivalent concentration": "inactive"},
      {"smiles": "CCOC(=O)c1cc2cc(C)ccc2[nH]1", "max dye-equivalent concentration": "inactive"},
      {"smiles": "O=C(Nc1ccc2c(c1)OCCO2)C1CCCN(c2ncccn2)C1", "note": "(centres undefined)", "max dye-equivalent concentration": "inactive"},
      {"smiles": "CCn1c(NCCc2ccc(OC)c(OC)c2)nc2c1c(=O)n(C)c(=O)n2C", "max dye-equivalent concentration": "inactive"},
      {"smiles": "O=C(c1csnn1)N1CCC[C@@]2(CCN(c3cccc(-c4ccccc4)c3)C2)C1", "max dye-equivalent concentration": "inactive"},
      {"smiles": "Cn1c(SCC(=O)Nc2cccc(O)c2)nnc1-c1ccc(S(=O)(=O)N2CCOCC2)cc1", "max dye-equivalent concentration": "inactive"},
      {"smiles": "COc1ccc2c(c1)CCc1c(C(=O)N3CCCC3)noc1-2", "max dye-equivalent concentration": "inactive"},
      {"smiles": "CCCC(=O)Nc1nnc(CC(=O)OCC)s1", "max dye-equivalent concentration": "inactive"},
      {"smiles": "OCCCNC(c1ccccc1)c1ccc(O)cc1", "note": "(centres undefined)", "max dye-equivalent concentration": "inactive"},
      {"smiles": "CCOC(=O)CN1CC23C=CC(O2)C(C(=O)Nc2ccc(F)cc2)C3C1=O", "note": "(centres undefined)", "max dye-equivalent concentration": "inactive"},
      {"smiles": "Cc1nc2ccc(S(=O)(=O)NCC(=O)NCCN3CCCCC3C)cc2s1", "note": "(centres undefined)", "max dye-equivalent concentration": "inactive"},
      {"smiles": "O=C(NCc1ccco1)c1sc2cccc(F)c2c1Cl", "max dye-equivalent concentration": "inactive"},
      {"smiles": "O=C(CSc1nnc(-c2ccc(NS(=O)(=O)c3ccccc3)cc2)o1)NCC1CCCO1", "note": "(centres undefined)", "max dye-equivalent concentration": "inactive"},
      {"smiles": "COc1ccc(N=Cc2c(O)[nH]c3ccccc23)cc1OC", "max dye-equivalent concentration": "inactive"},
      {"smiles": "CC1C=CCC2C(=O)N(c3cccc(C(=O)N4CCCCCC4)c3)C(=O)C12", "note": "(centres undefined)", "max dye-equivalent concentration": "inactive"},
      {"smiles": "CCNS(=O)(=O)c1ccc(NC(=O)Nc2cccc(C(F)(F)F)c2)cc1", "max dye-equivalent concentration": "inactive"},
      {"smiles": "O=C(Nc1ccon1)c1sc2ccccc2c1Cl", "max dye-equivalent concentration": "inactive"},
      {"smiles": "COc1ccc2[nH]c3c(=O)n(Cc4ccco4)cnc3c2c1", "max dye-equivalent concentration": "inactive"},
      {"smiles": "CCCCCOC(=O)NCCOC(=O)Nc1ccc(C(=O)OCC)cc1", "max dye-equivalent concentration": "inactive"},
      {"smiles": "CC(=O)O[C@]1(C(C)=O)CC[C@@H]2[C@@H]3C=C(C)C4=CC(=O)CC[C@@]4(C)[C@H]3CC[C@]21C", "max dye-equivalent concentration": "inactive"}
    ]}
  ]
}
